The AC50 is the midpoint of the concentration-response curve, whichever way the signal moves.

For five molecules, outcome and AC50 results are on record in PubChem BioAssay (EPA / NIEHS).

Records with an inconclusive call do not appear. Activity calls are given as the source filed them. How the source made its calls, unless noted: active means hit-call score of the fitted dose curve at least 0.9, where 1 is the maximum; inactive means score below 0.9.

Experiment [1] is described as follows: CCTE_Harrill_HTTr_Viability_MCF7: CCTE's 6-hour Cell Viability Assessment for the High-Throughput Transcriptomics (HTTr) Platform, in MCF-7 cells cultured in DMEM + 10% fetal bovine serum, Harrill Lab (AID 2284010). A digest of the protocol:
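Cells were dosed with chemicals in an eight-point dilution series, imaged 6 hours later for propidium iodide uptake, and the endpoint was analyzed by bidirectional fitting against DMSO as negative control.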

Experiment [2] in a line: CCTE_Harrill_HTTr_Apoptosis_MCF7: CCTE's 6-hour Apoptosis Assessment for the High-Throughput Transcriptomics (HTTr) Platform, in MCF-7 cells cultured in DMEM + 10% fetal bovine serum, Harrill Lab (AID 2284011). An outline of the steps: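 MCF-7 cells in DMEM + 10% FBS exposed 6 h to chemicals over an eight-point dilution series. Caspase-3/7 activation imaged by high-content CellEvent Green staining; fitted bidirectionally versus DMSO.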

Experiment [3] is described as follows: CCTE_Shafer_MEA_acute_spike_number: CCTE's Neural Acute Assay for Total Number of Spikes, Shafer Lab (AID 2284008).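 On AC50: curve fitted for decrease in spike count so AC50 reflects inhibitors.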 A digest of the protocol:
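Rat primary cortical neurons on 48-well MEA plates, DIV 13 or 15, at 37 C. 40 min baseline then 40 min with compound (0.03-40 uM); spikes detected at 8x rms noise, expressed as percent change from baseline.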

Experiment [4] can be described thus: CCTE_Shafer_MEA_acute_firing_rate_mean: CCTE's Neural Acute Assay for Mean Firing Rate, Shafer Lab (AID 2284009).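 Further: analyzed for loss of signal so actives lower firing rate relative to DMSO.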 A digest of the protocol: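 Percent change in well-mean firing rate was derived from extracellular spikes detected at 8x rms noise (300-5000 Hz band-pass) before and after a 40-min compound exposure. Cultures were primary rat cortical neurons, tested at 0.03-40 uM.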

A short description of experiment [5]: CCTE_Shafer_MEA_acute_burst_number: CCTE's Neural Acute Assay for Single-Electrode Bursts, Shafer Lab (AID 2284013). An outline of the steps:
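Spontaneous network activity of primary rat cortical neurons was recorded extracellularly on microelectrode arrays at 37 C, with 40-min periods before and during exposure to 0.03-40 uM compound on DIV 13 or 15.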

Experiment [6] in a line: CCTE_Shafer_MEA_acute_burst_duration_mean: CCTE's Neural Acute Assay for Mean Burst Duration, Shafer Lab (AID 2284014).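 Further: hits are decreases in mean burst duration relative to DMSO controls.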 A digest of the protocol: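 Read-out is the per-well percent change in mean burst duration (first to last spike within a single-electrode burst) between 40-min recordings before and after compound. Cultures were primary rat cortical neurons on MEAs, dosed at 0.03-40 uM on DIV 13 or 15.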

Experiment [7] in a line: CCTE_Shafer_MEA_acute_per_burst_spike_number_mean: CCTE's Neural Acute Assay for Average Number of Spikes Per Burst, Shafer Lab (AID 2284015).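 Further: hits are decreases in mean spikes per burst versus baseline.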 A digest of the protocol:
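Rat primary cortical neurons on 48-well MEAs (DIV 13 or 15) were treated with 0.03-40 uM compound at 37 C. Mean spikes per burst over 40 min were recorded before and after exposure and expressed as percent change from baseline, relative to DMSO.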

The nature of experiment [8]: CCTE_Shafer_MEA_acute_interburst_interval_mean: CCTE's Neural Acute Assay for Mean Interburst Interval, Shafer Lab (AID 2284016).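 Further: percent change of mean interburst interval versus each well's own pre-dose baseline; curves fitted for decrease in interburst interval relative to DMSO.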 An outline of the steps: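 Rat primary cortical neurons on 48-well MEAs at DIV 13 or 15 were exposed acutely to 0.03-40 uM. Spikes detected at 8x rms noise, 37 C. Mean interburst interval from 40 min recordings expressed as percent change from 40 min pre-treatment baseline.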

Experiment [9] in a line: CCTE_Shafer_MEA_acute_burst_percentage_mean: CCTE's Neural Acute Assay for Percentage of Spikes in a Burst, Shafer Lab (AID 2284017).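 On AC50: curve fitted for loss of signal so potency reflects decreased burst percentage.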 An outline of the steps:
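Primary rat cortical neurons on 48-well MEA plates, treated on DIV 13 or 15 at 0.03-40 uM. Spikes detected at 8x rms noise at 37C; percent change from 40-min baseline to 40-min post-dose recording, fitted versus DMSO.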

Experiment [10] is described as follows: CCTE_Shafer_MEA_acute_burst_percentage_std: CCTE's Neural Acute Assay for Standard Deviation of Burst Percentage, Shafer Lab (AID 2284018).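 Further: fitted in the negative direction so actives lower burst percentage SD.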 An outline of the steps: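 Value is percent change from baseline in the across-electrode SD of spikes-in-bursts percentage, wells with >/= 10 active electrodes. Acute 40-min exposure to 0.03-40 uM on DIV 13 or 15 rat cortical cultures, recorded at 37 C after 40-min baseline.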

The nature of experiment [11]: CCTE_Shafer_MEA_acute_per_network_burst_spike_number_mean: CCTE's Neural Acute Assay for Average Number of Spikes in a Network Burst, Shafer Lab (AID 2284019). A digest of the protocol:
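Read-out is mean spike count per network burst, taken as percent change between a 40-min pre-exposure and a 40-min post-exposure recording per well. Rat primary cortical neurons on MEAs at 37 C, DIV 13 or 15; compounds at 0.03-40 uM.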

Experiment [12] in a line: CCTE_Shafer_MEA_acute_per_network_burst_spike_number_std: CCTE's Neural Acute Assay for Standard Deviation of Number of Spikes in a Network Burst, Shafer Lab (AID 2284020).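 Further: fitted for decrease in spike-number SD versus DMSO so actives lower it.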 An outline of the steps:
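Spontaneous network activity of primary rat cortical neurons is recorded extracellularly before and after a 40-min compound exposure (0.03-40 uM) at 37 C. The endpoint is the well's percent change in burst spike-number SD.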

The nature of experiment [13]: CCTE_Shafer_MEA_acute_per_network_burst_electrodes_number_mean: CCTE's Neural Acute Assay for Mean Number of Electrodes in a Network Burst, Shafer Lab (AID 2284021).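 Further: curves fitted for decreases only so hits reduce electrodes per burst.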 A digest of the protocol:
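Rat primary cortical neurons on 48-well MEAs, DIV 13 or 15, were treated at 0.03-40 uM. Spikes were detected at 8x rms noise and recorded at 37 C. The mean electrodes per network burst in a 40 min exposure recording was expressed as percent change from a 40 min baseline.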

A short description of experiment [14]: CCTE_Shafer_MEA_acute_network_burst_percentage: CCTE's Neural Acute Assay for Percentage of Network Bursts, Shafer Lab (AID 2284022).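 Further: curves fitted for loss so actives lower network burst percentage.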 An outline of the steps:
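Rat primary cortical neuron networks on 48-well MEA plates, DIV 13 or 15, treated acutely with compound (0.03-40 uM, at least three wells). Percent of spikes within network bursts compared between 40-min recordings before and during exposure at 37 C, expressed as percent change.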

A short description of experiment [15]: CCTE_Shafer_MEA_acute_cross_correlation_area: CCTE's Neural Acute Assay for Area of Cross Correlation, Shafer Lab (AID 2284024).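 Further: curves fitted for loss of cross-correlation area so actives lower synchrony.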 A digest of the protocol:
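Rat primary cortical neurons on 48-well MEA, DIV 13 or 15; compounds 0.03-40 uM. Baseline and post-exposure 40 min recordings at 37 C; percent change in area under pooled inter-electrode cross-correlation near zero lag, relative to DMSO.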

The nature of experiment [16]: CCTE_Shafer_MEA_acute_cross_correlation_HWHM: CCTE's Neural Acute Assay for Cross Correlation at Half Width at Half Maximum, Shafer Lab (AID 2284026).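 Further: percent change per well from pre-dose baseline in spike cross-correlogram half width; hits are a decrease in cross-correlogram half width relative to DMSO.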 An outline of the steps:
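Rat primary cortical neurons on 48-well MEA plates; 40-min baseline and 40-min post-exposure recordings at 37 C on DIV 13 or 15, compounds 0.03-40 uM. Spikes detected at 8x rms noise; percent change in cross-correlogram HWHM per well vs baseline.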

Experiment [17] in a line: CCTE_Harrill_HTTr_CellCount_MCF7: CCTE's Cell Proliferation Assessment for the High-Throughput Transcriptomics (HTTr) Platform, Harrill Lab (AID 2284012; active means hit-call score of the fitted dose curve at least 0.9, where 1 is the maximum;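 further: cells exposed to compound for six hours; intended direction is loss of nuclei count meaning fewer cells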). A digest of the protocol: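 Chemicals in eight-point dilution series are added to MCF-7 cells for six hours, nuclei are stained with Hoechst and imaged, and per-well nuclei counts are fitted in both directions relative to DMSO controls.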

For `[O-][Cl+]O`, the outcome in [1] and in [2] was inactive.
For the molecule `ClCCOCCCl`, the call in experiment [3], in experiment [4], in [1], in experiment [2], in [5] and in [6] was inactive. The molecule was classed as inactive in experiment [7], in experiment [8], in experiment [9], in [10], in [11] and in [12]. For the same molecule, the molecule was classed as inactive in [13], in experiment [14], in experiment [15] and in experiment [16].
For `CC(C)(OOC(C)(C)c1ccccc1)c1ccccc1`, the call in [3], in experiment [4], in [1], in experiment [2], in experiment [5] and in experiment [6] was inactive. In addition, the molecule was called inactive in experiment [7], in [8], in experiment [9], in experiment [10], in experiment [11] and in experiment [12]. The molecule was called inactive in [13], in experiment [14], in experiment [15] and in experiment [16].
For `CCCCCOC(=O)c1ccccc1C(=O)OCCCCC`, the AC50 in experiment [3] is 2.58 µM (active); in experiment [4] it was 2.58 µM (active); in experiment [5] it was 5.2 µM (active); in experiment [7], 4.26 µM (active); in experiment [8], 1.49 µM (active); in experiment [9] it was 9.17 µM (active). The AC50 in [12] was 4.73 µM (active); in experiment [14] it was 26.4 µM (active); in experiment [16] it was 2.82 µM (active). Also, the result in experiment [1], in [2], in experiment [17], in experiment [6], in experiment [10] and in experiment [11] was inactive. In addition, the call in experiment [13] and in experiment [15] was inactive.
With `CCN(CC)CCO`, the outcome in experiment [3], in experiment [4], in [1], in experiment [2], in experiment [17] and in experiment [5] was inactive. The molecule was classed as inactive in experiment [6], in experiment [7], in [8], in experiment [9], in [10] and in experiment [11]. Moreover, the result in experiment [12], in experiment [13], in experiment [14], in [15] and in [16] was inactive.
